MPTP block: mitochondrial permeability transition pore inhibitors, primary screen, biochemical, isolated mouse mitochondria, absorbance; inhibition, % at 10 µM; hit rate 1.4% among 360,000; Ca2+ swelling absorbance, 30 min;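 active = inhibition of 50% or more, scaled per plate between neutral and stimulator controls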;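 also: 0% = DMSO wells given calcium and 100% = 1 mM EGTA wells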
GRIN3A LBD mod: binders of NR3A ligand-binding domain, primary screen, biophysical, differential scanning fluorimetry, uHTS; Glutamate receptor ionotropic, NMDA 3A (GRIN3A) ligand-binding domain; NR3A LBD differential scanning fluorimetry, Tm shift; 0% = protein alone, 100% = glycine-bound protein; Tm shift relative to glycine control, % at 25 µM; hit rate 2.5% among 340,000;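 active = melting temperature shift of at least 10% of the positive control shift, at one fixed dose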
beta cell repl: inducers of MIN6 beta-cell proliferation, primary screen, ATP luminescence, uHTS. MIN6 cells proliferation, ATPlite luminescence, 48 h; cells starved in 0.2% serum; 100% = growth in 10% serum. proliferation, % at 10 µM. hit rate 0.29% among 330,000. AID 2380, 2010;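 active = compounds whose signal lies at least 3.5 SD above the mean of all wells on their plate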;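 also: 0% = DMSO-treated cells in low-serum medium and 100% = 10% serum control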
FAS TE block: FAS thioesterase domain inhibitors, primary screen, biochemical, fluorescence intensity, uHTS; Fatty acid synthase (Homo sapiens), P49327; recombinant FAS-TE, OMFH fluorogenic substrate, fluorescence endpoint; inhibition, % at 15 µM; hit rate 0.67% among 360,000; AID 602261, 2012;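 active = compounds whose normalised, plate-corrected inhibition of enzyme fluorescence in the single-dose primary screen is 50% or more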;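 also: 0% = DMSO with enzyme and 100% = substrate without enzyme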
p-CIP stab down: p/CIP-EGFP fusion destabilizers, primary screen, fluorescence, F442A cells. Q05BA5. 16 h. decrease of EGFP signal, % at 10 µM. hit rate 0.01% among 290,000. AID 1984, 2009;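 active = EGFP signal decrease of at least 30% at 10 µM or well 3 SD below plate mean, unless failing retest; inactive = the rest, including hits failing retest or dose response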
FAS-TE conf: FAS thioesterase domain inhibitors, confirmation, biochemical, fluorescence intensity, single concentration | recombinant FAS-TE, OMFH fluorogenic substrate | inhibition, % at 15 µM | hit rate 45% among 2,300 | shares compounds with FAS TE block;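 active = compounds inhibiting the enzyme by at least 50% at 15 µM in any one of the replicates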;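 also: 0% = enzyme with DMSO only and 100% = wells lacking enzyme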
An asterisk follows results filed as active; nt = no result shown. Rows were chosen to be rich in hits. Some 4.1% of all compounds tested hit in one or more screens of this group.

SMILES	MPTP block	GRIN3A LBD mod	beta cell repl	FAS TE block	p-CIP stab down	FAS-TE conf
O=C(NCCN1C(=O)S/C(=C\c2ccccc2F)C1=O)C1CCN(S(=O)(=O)c2cccs2)CC1	5.0	-17.7	-4.6	61.4*	-10.0	9.1
CC12C(=O)N(c3ccc(OC(=O)c4ccco4)cc3)C(=O)C1C1c3ccccc3C2c2ccccc21 (stereo not given)	0.1	-3.5	-2.3	60.4*	4.1	27.6
CCCNC(=O)c1cc(C2CCCN(C(=O)c3cc(F)ccc3C)C2)on1 (stereo not given)	-1.0	nt	nt	-7.0	nt	nt
CC1=C(C(=O)OCC(Br)(Br)Br)C(c2cccc([N+](=O)[O-])c2)NC(=O)N1CCCC(=O)O (stereo not given)	0.1	-7.4	-4.5	56.5*	nt	65.0*
CCOc1ccc(NC(=O)Cc2ccc(NC3=NC4CS(=O)(=O)CC4S3)cc2)cc1 (stereo not given)	-0.3	-0.3	-0.9	-5.1	7.2	nt
COc1cccc(C(=O)C2CCCN(C(=O)c3cccc(C#CC(C)(C)O)c3)C2)c1 (stereo not given)	-0.8	-0.9	-1.5	-2.3	-11.1	nt
COc1cccc(C(NC(C)=O)c2nc(-c3cccc(C(C)C)c3)cs2)c1 (stereo not given)	-0.6	nt	nt	16.6	nt	nt
O=C1Nc2ccccc2SC1c1ccccc1 (stereo not given)	0.5	1.3	nt	-3.6	8.3	nt
O=C(CSc1nc2ccccc2c(=O)n1-c1ccc(F)cc1)Nc1ccc(Cl)c(S(=O)(=O)N2CCOCC2)c1	3.2	-6.1	0.0	77.6*	-0.8	24.7
CN(C)N1C(=O)c2c(Cl)c(Cl)c(Cl)c(Cl)c2C1=O	0.5	-0.2	nt	-7.6	nt	nt
COc1cc2c(cc1OC)C(=O)N1[C@H]3c4cc(C)ccc4OC[C@@H]3[C@H](c3ccccc3)[C@]1(C)C(=O)N2	-1.6	-1.1	-5.5	64.5*	nt	23.5
Cc1ccc(-n2c(SCC(=O)Nc3cc(S(=O)(=O)N4CCOCC4)ccc3Cl)nc3ccccc3c2=O)cc1	0.5	10.2*	0.0	95.3*	-6.8	-6.3
COc1ccccc1C(=O)N/N=C/c1ccc2c(c1)OCO2	-1.8	-0.1	-0.7	-2.0	0.6	nt
N#CCCn1cc(C(=O)Nc2ccccc2Br)c(-c2cc3ccccc3o2)n1	-23.3	-9.4	-1.1	11.5	-29.1	nt
CCc1cc2c(=O)oc(-c3ccccc3F)nc2s1	-1.4	2.2	2.6	75.3*	-5.1	59.9*
CCc1nc2ccc(C(=O)N(C)CCN(C)C)cn2c1N(CC)C(=O)NCCc1ccccc1	0.4	nt	nt	-7.2	nt	nt
C[C@@H]1CCCCO[C@H](CN(C)C(=O)Nc2ccc3c(c2)OCO3)[C@H](C)CN([C@@H](C)CO)C(=O)c2cc(NS(=O)(=O)c3ccc(Cl)cc3)ccc2O1	0.0	nt	nt	59.1*	nt	14.0
COc1ccc(N=c2cc(-c3ccc(OC)cc3)oc3ccccc23)cc1	26.7	-14.1	0.0	30.0	4.2	nt
COCCNC(=O)C(=O)Nc1cc2c3c(c1)CCC(=O)N3CCC2	-0.4	1.8	-3.6	-4.6	13.8	nt
Cc1cc2c(=O)oc(-c3ccccc3Br)nc2s1	-2.4	2.4	nt	59.1*	-0.2	65.0*
CCOc1ccc(-n2c(SCC(=O)Nc3ccc4c(c3)OCCO4)nc3c(c2=O)SCC3)cc1	2.2	-6.2	-2.1	62.1*	-10.3	24.7
CC(c1ccccc1)n1c(SCC(=O)N2CC(=O)Nc3ccccc32)nc2ccccc2c1=O (stereo not given)	0.9	-4.7	0.0	56.1*	-7.2	27.3
CC(C)(C)NC(=O)C1c2ccccc2OCC(=O)N1CCCN1CCOCC1 (stereo not given)	-1.4	nt	nt	-12.1	nt	nt
Cc1nc(N)nc(N)c1Oc1ccc(Cl)cc1	2.7	0.8	nt	-5.2	nt	nt
COc1cccc(Nc2nc(C(N)Cc3ccc(Cl)cc3)cs2)n1 (stereo not given)	3.2	nt	nt	-3.6	nt	nt
SMILES	MPTP block	GRIN3A LBD mod	beta cell repl	FAS TE block	p-CIP stab down	FAS-TE conf
Nc1cc(-c2ccc(OC(F)(F)F)cc2)nn1-c1ccc(Cl)c(Cl)c1	25.4	24.1*	-4.0	58.2*	-21.2	25.0
O=C(N/N=C/c1ccc(O)cc1)c1ccncc1	-0.7	-10.6	0.3	-4.7	-14.8	nt
CCOc1ccccc1NC(=O)CSC1=C(C#N)C(c2ccco2)C(C(=O)Nc2nc3ccccc3s2)=C(C)N1 (stereo not given)	1.1	-2.8	0.0	81.3*	-7.2	18.8
COc1ccc(-c2csc(N3C(=O)C4C5c6ccccc6C(c6ccccc65)C4C3=O)n2)cc1 (stereo not given)	-0.7	0.8	-3.5	63.2*	2.6	33.8
c1ccc2c(c1)Sc1cnccc1N2CC1CO1 (stereo not given)	-1.7	nt	nt	-5.5	nt	nt
CCOc1ccc2nc(CN3CCN(Cc4ccsc4)C(CCO)C3)ccc2c1 (stereo not given)	0.6	-1.0	0.8	-3.8	2.3	nt
COc1ccc(Cl)cc1NC(=O)CN(C)C(=O)c1sc2ccccc2c1Cl	1.5	3.7	-6.7	51.4*	nt	34.8
Cc1ccc(C(O)c2ncc(-c3cccc4ccccc34)[nH]2)c(C)c1 (stereo not given)	1.2	nt	nt	5.1	nt	nt
Cc1ccc(C(=O)Nc2cccc(S(=O)(=O)N3CCCCC3)c2)cc1[N+](=O)[O-]	21.2	0.9	-6.4	52.9*	nt	13.8
COc1ccc(-c2csc(N3C(=N)SCC3=O)n2)cc1	0.1	2.4	-4.5	-10.3	-3.2	nt
O=C(Cn1nc(-c2ccco2)ccc1=O)Nc1cc(C(F)(F)F)ccc1Cl	0.9	-0.7	0.7	52.0*	-18.2	73.0*
